Each structure is given as a SMILES string. Inconclusive results are not listed. The source made the active and inactive calls. Calls follow the shape of the dose curve; as a rule, active = well fitted curve in the direction sought with a large enough effect; inconclusive = small, poorly fitted or top-dose-only effect, or another doubt; inactive = no such curve, though single readings can be large; an effect the other way counts as inactive or inconclusive. Where a SMILES comes first, the peptide text is derived from it.

The nature of assay [1]: Primary qHTS for inhibitors of nuclear receptor binding SET domain protein 2 (NSD2) in an isogenic RCH-ACV NSD2 p.E1099K mutant (9B) (AID 1645876).
Assay [2] is described as follows: Primary qHTS for inhibitors of nuclear receptor binding SET domain protein 2 (NSD2) in an RCH-ACV wild type WT cells (2C) (AID 1645877).
% is scaled to controls: 0 for no effect and ±100 for the full control effect; potency is read from the fitted curve at half-maximal effect.
Also: nearly all actives have a fitted effect of over 70% in size.

`C[C@@H]1O[C@@H](O[C@H]2[C@H](O)[C@@H](O)[C@H](OC[C@H]3O[C@@H](OC(=O)[C@]45CCC(C)(C)C[C@H]4C4=CCC6[C@@]7(C)C[C@H](O)[C@H](O[C@@H]8O[C@H](CO)[C@@H](O)[C@H](O)[C@H]8O)[C@@](C)(C(=O)O)C7CC[C@@]6(C)[C@]4(C)CC5)[C@H](O[C@@H]4O[C@H](CO)[C@@H](O)[C@H](O)[C@H]4O)[C@@H](O)[C@@H]3O)O[C@@H]2CO)[C@H](O)[C@H](O)[C@H]1O` (stereo not given in full): the activity change, negative = viability loss in assay [1] was -12.2% [at 9.23 µM] (inactive). In addition, the activity change, negative = cell killing in assay [2] is -0.13% [at 9.23 µM] (inactive).

Turning to `C[C@@H]1C[C@H]2[C@@H]3CCC4=CC(=O)C=C[C@]4(C)[C@@]3(F)[C@@H](O)C[C@]2(C)[C@@]1(O)C(=O)COP(=O)(O)O`, the Potency result in assay [1] is “inactive”. In addition, the Potency in assay [2] is 0.0916 µM (active).

On to `C=C1CCC(OC(C)=O)C2(C)CC3(O)OC(=O)C(C)=C3CC12` (stereo not given), for which the Potency entry in assay [1] and in assay [2] was “inactive” each time.

For `CC(C)C1=CCC(C)(O)C(OC2OC(CO)C(O)C(O)C2O)C1` (stereo not given), the Potency entry in assay [1] and in assay [2] was “inactive” throughout.

Take `COc1cc(C(=O)OC[C@H]2O[C@H](O[C@@]3(CO)O[C@@H](CO)[C@H](O)[C@H]3O)[C@H](O)[C@@H](O)[C@@H]2O)ccc1O`: the Potency result in assay [1] and in assay [2] was “inactive” each time.

As for `CC1(CO)CC2C(O)C(=O)C3(CO)CC3(C)C2C1` (stereo not given), the Potency entry in assay [1] and in assay [2] was “inactive” each time.

Turning to `O=C(CCO[C@@H]1O[C@H](CO)[C@@H](O)[C@H](O)[C@H]1O)c1ccc(O)cc1`, the Potency result in assay [1] and in assay [2] was “inactive” in each case.

On to `C[C@@H]1CC[C@]2(C(=O)O)CC[C@]3(C(=O)O)C(=CCC4[C@@]5(C)CC[C@H](O[C@@H]6O[C@@H](C)[C@H](O[C@@H]7O[C@H](CO)[C@@H](O)[C@H](O)[C@H]7O)[C@@H](O)[C@H]6O)C(C)(C)C5CC[C@]43C)C2[C@H]1C` (stereo not given in full), for which the Potency result in assay [1] and in assay [2] was “inactive” each time.

Turning to `CC(=O)NC(CCC(=O)O)C(=O)NCCc1ccc(O)cc1` (stereo not given), the Potency entry in assay [1] and in assay [2] was “inactive” throughout.

For `CC1CCC2(C(=O)OC3OC(COC4OC(CO)C(O)C(O)C4O)C(O)C(O)C3O)CCC3(C)C(=CCC4C5(C)CCC(O)C(C)(C(=O)O)C5CCC43C)C2C1(C)O` (stereo not given), in assay [1], the activity change, negative = viability loss was 1.95% [at 9.23 µM] (inactive). Besides, the activity change, negative = cell killing in assay [2] was 2.11% [at 9.23 µM] (inactive).

With `NC(=O)c1ccc(OCC2NC(=O)C3CCCN3C2=O)cc1` (stereo not given), the Potency entry in assay [1] and in assay [2] was “inactive” each time.

In the case of `C=C1CC2C3(C)C(O)CC(=O)C(C)(C)C3C(OC(C)=O)C(OC(C)=O)C2(C)C2C(=O)OC(C)(C(=O)OC)C(=O)C12C` (stereo not given), the Potency entry in assay [1] and in assay [2] was “inactive” each time.

Regarding `CC1=C2C3OC(=O)C(C)C3(O)CCC2(C)CCC1=O` (stereo not given), the Potency result in assay [1] and in assay [2] was “inactive” in each case.

In the case of `CCNC(=O)CCC/C=C\C[C@@H]1[C@@H](/C=C/C(O)CCc2ccccc2)[C@@H](O)C[C@@H]1O` (stereo not given in full), the Potency entry in assay [1] and in assay [2] was “inactive” in each case.

For the compound `C=CC1(C)C=C2C(=O)CC3C(C)(C)CCCC3(C(=O)O)C2(O)CC1` (stereo not given), the Potency entry in assay [1] and in assay [2] was “inactive” in each case.

As for `C[C@@H]1CCC2C(C)(C)[C@H](O)CC[C@]2(C)[C@@]12Cc1c(O)cc3c(c1O2)CN(CCO)C3=O` (stereo not given in full), the Potency entry in assay [1] and in assay [2] was “inactive” each time.

For `O=C(/C=C/c1ccc(O)cc1)OCC1=CC2OC(=O)C3=CO[C@@H](O[C@@H]4O[C@H](CO)[C@@H](O)[C@H](O)[C@H]4O)[C@H]1[C@@H]32` (stereo not given in full), the Potency result in assay [1] and in assay [2] was “inactive” each time.

Take `C[C@@H]1O[C@@H](O[C@H]2[C@H](O[C@H]3CC[C@@]4(C)C(CC[C@]5(C)C4CC=C4C6CC(C)(C)CC[C@]6(C(=O)O[C@@H]6O[C@H](CO[C@@H]7O[C@H](CO)[C@@H](O[C@@H]8O[C@@H](C)[C@H](O)[C@@H](O)[C@H]8O)[C@H](O)[C@H]7O)[C@@H](O)[C@H](O)[C@H]6O)CC[C@]45C)[C@]3(C)CO)OC[C@H](O)[C@@H]2O)[C@H](O)[C@H](O)[C@H]1O` (stereo not given in full): the activity change, negative = viability loss in assay [1] is -5.7% [at 9.23 µM] (inactive). For the same compound, the activity change, negative = cell killing in assay [2] was -6.93% [at 9.23 µM] (inactive).

For `COc1cc2c(cc1O)C1(OC)Cc3ccc4c(c3C1N(C)CC2)OCO4` (stereo not given), the Potency result in assay [1] and in assay [2] was “inactive” in each case.

As for `COc1cc(/C=C/C(=O)OC[C@H]2O[C@H](O[C@]3(CO)O[C@H](CO)[C@@H](O)[C@@H]3O)[C@H](O)[C@@H](O)[C@@H]2O)cc(OC)c1O`, the Potency entry in assay [1] and in assay [2] was “inactive” each time.

For `CC1=CC(=O)C[C@H]2[C@@H]1CC[C@@H](C)[C@]21CO[C@H](c2ccoc2)C1=O`, the Potency result in assay [1] and in assay [2] was “inactive” each time.

In the case of `C/C=C(\C)C(=O)O[C@@H](C)[C@H]1CC[C@]2(O)C3CCC4C[C@@H](OC5CC(OC)C(OC6CC(OC)C(OC7CC(OC)C(OC8OC(C)C(OC9OC(CO)C(O)C(O)C9O)C(OC)C8O)C(C)O7)C(C)O6)C(C)O5)CC[C@]4(C)C3[C@H](O)[C@@H](O)[C@]12C` (stereo not given in full), the activity change, negative = viability loss in assay [1] was -6.35% [at 9.23 µM] (inactive). Further, the activity change, negative = cell killing in assay [2] was -1.09% [at 9.23 µM] (inactive).

Take `CCCC(N[C@@H](C)C(=O)N1[C@H](C(=O)O)C[C@@H]2CCCC[C@@H]21)C(=O)OCC` (stereo not given in full): the Potency entry in assay [1] and in assay [2] was “inactive” each time.

For the compound `CC1NC(=O)CNC(=O)C(C(C)C)NC(=O)C2CCCN2C(=O)C(C(C)C)NC(=O)C(Cc2c[nH]c3ccccc23)NC1=O` (stereo not given) (cyclo(GAWVPV); configuration not given here), the Potency entry in assay [1] and in assay [2] was “inactive” throughout.

Turning to `CC(C)(O)C1CCC2(C)C3C(O)C4C(C13)C42CO` (stereo not given), the Potency entry in assay [1] and in assay [2] was “inactive” each time.

Consider `C[C@@]12C[C@]3(O)O[C@H](O1)[C@]1(COC(=O)c4ccccc4)[C@H]3C[C@@]12O[C@@H]1O[C@H](COC(=O)c2ccccc2)[C@@H](O)[C@H](O)[C@H]1O`, for which the Potency entry in assay [1] and in assay [2] was “inactive” each time.

Consider `CC(=O)O[C@@H]1[C@H](O[C@@H]2OC[C@](O)(CO)[C@H]2O)[C@@H](O[C@@H]2O[C@@H](C)[C@H](O)[C@@H](O)[C@H]2O)[C@H](OC(=O)[C@]23CCC(C)(C)C[C@H]2C2=CCC4[C@@]5(C)C[C@H](O)[C@H](O[C@@H]6O[C@H](C(=O)O)[C@@H](O)[C@H](O)[C@H]6O)[C@@](C)(C(=O)O)C5CC[C@@]4(C)[C@]2(C)CC3)O[C@@H]1C` (stereo not given in full), for which the activity change, negative = viability loss in assay [1] is -7.7% [at 9.23 µM] (inactive). Also, the activity change, negative = cell killing in assay [2] was -8.29% [at 9.23 µM] (inactive).

For `COC(=O)C1=CO[C@@H](O[C@@H]2O[C@H](CO)[C@@H](O)[C@H](O)[C@H]2O)[C@@H]2[C@@H](C(=O)OC)[C@@H](O)C(O)[C@H]12` (stereo not given in full), the Potency entry in assay [1] and in assay [2] was “inactive” each time.

For `COc1cc(C/C(=C/NC(C)=O)N(CC(=O)Cc2ccccc2)C(C)=O)cc2c1OCO2`, the Potency result in assay [1] and in assay [2] was “inactive” in each case.

In the case of `O=C1NC(Cc2ccc(O)cc2)C(=O)N2CCCC12` (stereo not given), the Potency entry in assay [1] and in assay [2] was “inactive” in each case.

`C=C1CC2[C@]3(C)C(=C(O)C(=O)[C@@]2(C)[C@]2(C(=O)OC)C(=O)C(C)OC(=O)[C@@]12C)C(C)(C)C(=O)CC3O` (stereo not given in full): the Potency result in assay [1] and in assay [2] was “inactive” throughout.

On to `C=CC1(C)CC2=CCC3C(C)(C(=O)O)CCCC3(C)C2CC1OC(C)=O` (stereo not given), for which the Potency result in assay [1] and in assay [2] was “inactive” throughout.

`C=CC1C(O[C@@H]2O[C@H](CO)[C@@H](O)[C@H](O)[C@H]2O)OC=C(C(=O)OC)C1Cc1nccc2c1[nH]c1ccccc12` (stereo not given in full): the Potency result in assay [1] and in assay [2] was “inactive” each time.

With `C[C@@H]1C[C@H](O)/C=C/[C@H](O)[C@@H](O)CC(=O)O1`, the Potency result in assay [1] and in assay [2] was “inactive” throughout.

With `CC1CCC2C(C)(C)C(O)CCC2(C)C12Cc1c(O)cc3c(c1O2)CN(C(CCC(N)=O)C(=O)O)C3=O` (stereo not given), the Potency entry in assay [1] and in assay [2] was “inactive” throughout.

Consider `O=C(O)CCc1cccc(O[C@@H]2O[C@H](CO)[C@@H](O)[C@H](O)[C@H]2O)c1O`, for which the Potency result in assay [1] and in assay [2] was “inactive” in each case.

`CC(=O)OC[C@@]12[C@H](O)C[C@]3(C)C(=CCC4[C@@]5(C)CC[C@H](O[C@@H]6O[C@H](C(=O)O)[C@@H](O[C@@H]7O[C@H](CO)[C@@H](O)[C@H](O)[C@H]7O)[C@H](O)[C@H]6O[C@@H]6O[C@H](CO)[C@@H](O)[C@H](O)[C@H]6O)[C@](C)(CO)C5CC[C@]43C)[C@@H]1CC(C)(C)[C@@H](OC(C)=O)[C@@H]2O` (stereo not given in full): the activity change, negative = viability loss in assay [1] was 3.64% [at 9.23 µM] (inactive). Further, the outcome in assay [2] was “inactive [at 9.23 µM]”.

Turning to `C[C@@H]1O[C@@H](O[C@@H]2[C@@H](O)[C@H](O[C@@H]3[C@@H](O)[C@@H](O)[C@H](O[C@H]4[C@H](OC(=O)[C@]56CCC(C)(C)C[C@H]5C5=CCC7[C@@]8(C)C[C@H](O)[C@H](O[C@@H]9O[C@H](C(=O)O)[C@@H](O)[C@H](O)[C@H]9O)[C@@](C)(CO)C8[C@H](O)C[C@@]7(C)[C@]5(C)CC6)OC[C@H](O)[C@@H]4O)O[C@H]3C)OC[C@H]2O)[C@H](O)[C@H](O)[C@H]1O` (stereo not given in full), the activity change, negative = viability loss in assay [1] is -7.76% [at 9.23 µM] (inactive). In addition, in assay [2], the activity change, negative = cell killing was -21.5% [at 9.23 µM] (inactive).

For `CC(=O)OC[C@]12[C@H](OC(C)=O)C(=O)[C@@H]3[C@@H](OC(C)=O)[C@@]14O[C@@]3(C)COC(=O)c1cccnc1[C@@H](C)[C@H](C)C(=O)O[C@@H]([C@H](OC(C)=O)[C@@H]2OC(C)=O)[C@]4(C)O`, the Potency result in assay [1] and in assay [2] was “inactive” each time.

For the compound `CCC[C@@H]1C[C@@H](C(=O)N[C@@H]([C@H]2O[C@H](SC)[C@H](OP(=O)(O)O)[C@@H](O)[C@H]2O)[C@H](C)Cl)N(C)C1`, the Potency result in assay [1] and in assay [2] was “inactive” in each case.

For the compound `CC(C)(O)CNc1nc(Nc2ccnc(C(F)(F)F)c2)nc(-c2cccc(C(F)(F)F)n2)n1`, the Potency in assay [1] and in assay [2] was 20.9 µM (active) in each case.

As for `Cc1cc(O)c(C(C)C)cc1O[C@@H]1O[C@H](CO)[C@@H](O)[C@H](O)[C@H]1O`, the Potency result in assay [1] and in assay [2] was “inactive” each time.

For `COC(=O)c1cc(CN2CCN(C(=N)N)CC2)cc(C(=O)N2CCN(C(=O)c3ccc(C(=N)N)cc3)CC2)c1`, the Potency result in assay [1] and in assay [2] was “inactive” in each case.

`C=C1[C@@H]2[C@H]3OC(=O)C(=C)[C@@H]3CC[C@@](C)(O)[C@@H]2C[C@@H]1O[C@@H]1O[C@H](CO)[C@@H](O)[C@H](O)[C@H]1O`: the Potency result in assay [1] and in assay [2] was “inactive” throughout.

On to `C/C1=C\C[C@H](O[C@@H]2O[C@H](CO)[C@@H](O)[C@H](O)[C@H]2O)/C(C)=C/[C@H]2OC(=O)[C@H](C)[C@@H]2CC1`, for which the Potency result in assay [1] and in assay [2] was “inactive” throughout.

The values are drawn from PubChem BioAssay (NCATS).
